Bioassay records from PubChem BioAssay.
TGFb SMAD3 inh = blocks TGF-b signaling. HepG2 CAGA-GFP TGF-b/SMAD3 reporter, GFP fluorescence, 18 h; TGF-beta stimulated, 500 pg/mL final. Potency, µM (top dose mostly 46.1 µM), inactives show at the top dose activity, negative = inhibition, most hits filed as inhibitors. 410,000 compounds, 1.2% hits. AID 588855; also: potency is read from the fitted curve at half-maximal effect; % is scaled to controls: 0 for no effect and ±100 for the full control effect; nearly all actives have a fitted effect of over 65% in size
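Read-out: total well GFP (ex488/em500-530) summed from mean per-cell fluorescence. Cells: HEPG2 CAGA-GFP, 1% FBS DMEM, 18 h at 37 degrees C with 500 pg/mL final TGF-beta. Unstimulated wells served as the full-inhibition control; stimulated DMSO wells = 0%.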
DT40 TDP1 CPT = growth inhibition of DT40 Tdp1-/-;hTDP1 cells with camptothecin (screen for TDP1 inhibitors) | chicken DT40 Tdp1-/-;hTDP1 cells + 20 nM CPT, ATP luminescence, 48 h | Potency, µM (top dose mostly 46.2 µM), for inactives: at the highest dose activity change, negative = growth inhibition, hits mostly inhibitors | 420,000 compounds, 12% hits; also: potency is read from the fitted curve at half-maximal effect; % is scaled to controls: 0 for no effect and ±100 for the full control effect; nearly all actives have a fitted effect of over 55% in size
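Chicken DT40 Tdp1-/- cells stably complemented with human TDP1 were seeded at 400 cells/well in medium containing 20 nM camptothecin, exposed to pin-transferred compounds, and grown at 37 °C for at least 48 hr. Viability was read as ATP luminescence.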
TDP1 cell noCPT = qHTS for Inhibitors of human tyrosyl-DNA phosphodiesterase 1 (TDP1): qHTS in cells in absence of CPT. Potency, µM (doses to about 46.2 µM), for inactives: at the top dose activity change, negative = growth inhibition, most hits filed as inhibitors. 420,000 compounds, 15% hits. AID 686978, 2013. DT40 Tdp1-/- hTDP1 cells, no CPT, ATP luminescence, 48 h; also: potency is read from the fitted curve at half-maximal effect; % is scaled to controls: 0 for no effect and ±100 for the full control effect; nearly all actives have a fitted effect of over 55% in size
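Compound effects on proliferation are scored in DT40 Tdp1-/-;hTDP1 cells in the absence of CPT. ATP levels (CellTiter-Glo luminescence) are recorded after a ≥48 hr, 37 °C incubation.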
S-ASM inh = human S-ASM enzyme inhibition | placental ASM, HMU-PC fluorogenic substrate, 60 min | Potency, µM (highest dose often 57.5 µM), inactives show at the top dose activity change, negative = inhibition, most hits filed as inhibitors | P17405 | 340,000 compounds, 0.006% hits; also: potency is read from the fitted curve at half-maximal effect
Target sequence (P17405 47-631 limits assumed): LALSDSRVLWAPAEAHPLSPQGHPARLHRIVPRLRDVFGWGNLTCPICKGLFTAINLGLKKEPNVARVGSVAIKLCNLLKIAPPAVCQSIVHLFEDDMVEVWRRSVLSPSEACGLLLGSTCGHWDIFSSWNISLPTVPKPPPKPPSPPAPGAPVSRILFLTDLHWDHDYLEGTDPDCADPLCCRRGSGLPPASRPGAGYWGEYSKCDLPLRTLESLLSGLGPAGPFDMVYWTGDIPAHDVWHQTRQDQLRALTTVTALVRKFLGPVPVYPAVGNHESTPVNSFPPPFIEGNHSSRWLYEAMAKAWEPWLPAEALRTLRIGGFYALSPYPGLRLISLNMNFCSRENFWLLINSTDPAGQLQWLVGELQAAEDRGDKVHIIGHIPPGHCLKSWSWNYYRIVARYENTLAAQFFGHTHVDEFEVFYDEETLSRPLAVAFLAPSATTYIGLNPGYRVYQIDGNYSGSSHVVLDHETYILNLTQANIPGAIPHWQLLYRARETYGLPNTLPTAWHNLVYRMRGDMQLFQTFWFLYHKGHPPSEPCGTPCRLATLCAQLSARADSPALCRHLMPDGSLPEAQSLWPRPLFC
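Fluorescence read-out (Ex 386 nm, Em 447 nm) after stopping the reaction at pH 10. Enzyme: ASM from human placenta; substrate HMU-PC0, 9 uM final; 60 min, 37 °C. Compound preincubation 10 min, ambient temperature.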
IL-1B inflam inh = inflammasome signaling inhibition, IL-1 beta readout; THP-1 LPS/ATP IL-1B secretion, AlphaLISA, 16 h; active compounds read low; activity change, % at 57.5 µM; 360,000 compounds, 4.7% hits; AID 743279; in the data active = activity change below about -50%; inconclusive = mostly about -30% to -49%; also: % is scaled to controls: 0 for no effect and ±100 for the full control effect
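THP-1 cells pretreated 1 hr with compounds (up to 57.5 uM final), then stimulated with LPS (250 ng/mL final) plus ATP (1.25 mM final); secreted IL-1B measured by AlphaLISA after 16 hr, decreased signal indicating inhibition.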
HepG2 viability = HepG2 cytotoxicity, counter-screen for TGF-b inhibitors; HepG2 CAGA-GFP viability, ATP luminescence, 18 h; 410,000 compounds, 0.76% hits; Potency, µM (top dose mostly 46.1 µM), for inactives: top-dose activity change, negative = cytotoxicity, most hits filed as cytotoxic; also: potency is read from the fitted curve at half-maximal effect
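CellTiter-Glo luminescence gave cytotoxicity after 18 hours at 37 degrees C. The cells were HepG2 CAGA-GFP in 1% FBS DMEM, stimulated with 500 pg/mL TGF-beta after compound addition. %Activity was normalised to no-cell wells (complete cell-killing) and DMSO (no toxicity), and curves were fitted and classified.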
* hit, by the source's call; i = inactive; ? = inconclusive; . = no result shown. A selection: hits, their analogues and other compounds. The true share with any hit is near 19%. Unless noted, calls follow the shape of the dose curve; as a rule, active = well fitted curve in the direction sought with a large enough effect; inconclusive = small, poorly fitted or top-dose-only effect, or another doubt; inactive = no such curve, though single readings can be large; an effect the other way counts as inactive or inconclusive.

SMILES	TGFb SMAD3 inh	DT40 TDP1 CPT	TDP1 cell noCPT	S-ASM inh	IL-1B inflam inh	HepG2 viability
COc1ccc(C)cc1N(C(=O)c1ccccc1)c1nc2ccccc2s1	-3%	-28%	?	-2%	-3	-52%
O=C(COC(=O)c1ccco1)NC12CC3CC(CC(C3)C1)C2	3%	5%	-7%	3%	-5	-1%
CC1=CC(=Nc2c(C)n(C)n(-c3ccccc3)c2=O)C=C(C)C1=O	-1%	?	21µM*	-7%	0	-9%
Fc1ccc(-c2nc3n(n2)Cc2ccccc2-3)cc1	?	-24%	?	1%	36	8.9µM*
NC(=O)c1ccc(NC(=O)CCCNC(=O)c2ccc(Cl)cc2)cc1	3%	1%	0%	2%	29	10%
Cc1cccc(N2CCN(C(=O)NC3CCCCC3)CC2)c1C	?	?	-19%	0%	-56*	-41%
CCC[C@@H](CN1CCC[C@H]1CN1C(N)=NC[C@H]1CC(C)C)N1C[C@@H](Cc2ccccc2)N(CCc2ccc(Cl)c(Cl)c2)C1=N	5%	21µM*	?	-12%	-69*	-27%
Cc1ccc(C(C)(C)C)c(OCC(=O)NCCc2nc3ccccc3[nH]2)c1	?	13µM*	7.3µM*	.	.	-42%
COc1ccc(-c2cc(C(=O)NCCc3ccccc3)c3c(-c4ccccc4)[nH]nc3n2)cc1	?	?	?	.	.	-24%
O=C(NC(=S)NN1CCCCC1c1cccnc1)c1ccc(Cl)cc1Cl (centres undefined)	0%	?	26µM*	0%	-15	6%
Cc1ccc(CN2CCCCC2C(=O)Nc2ccc(Oc3cccnc3)cc2)o1 (centres undefined)	0%	5.2µM*	7.3µM*	.	30	-12%
CCOC(=O)N1CCN(C(=O)c2cc3c(s2)-c2ccc(Cl)cc2S(=O)(=O)C3)CC1	0%	?	?	-1%	0	-2%
CC1(C)Cc2c(c(N3CCOCC3)nc3sc(-c4ccc(C(=O)O)o4)c(N)c23)CO1	-14%	-8%	?	i	?	43%
COc1ccc(NC(=O)CSc2nc3nc(C)c(Cc4ccc(C)cc4)c(C)n3n2)cc1OC	9%	?	?	.	.	-23%
Cc1c(Cc2ccccc2)c(=O)oc2cc(OCC(=O)N[C@@H](Cc3ccccc3)C(=O)O)ccc12	-8%	16%	0%	21%	-1	-16%
Cc1nc2cc(NC(=O)NCc3ccc4c(c3)OCO4)ccc2o1	-3%	-5%	-11%	0%	-9	2%
CCOC(=O)N1CCC(NC(=O)c2ccc(CS(=O)c3cccc(C)c3)o2)CC1 (centres undefined)	-3%	-13%	-5%	6%	-6	-1%
CCc1ccc(CN2C(=O)c3ccccc3C2C(=O)NC2CCCCCC2)cc1 (centres undefined)	12%	0%	-25%	.	.	5%
C=C(C)c1cccc(C(C)(C)NC(=O)N2CCCC2)c1	8%	-7%	-27%	3%	1	4%
CC(=O)N1CCN(c2cc(N3CCc4ccccc4C3)c(F)cc2[N+](=O)[O-])CC1	?	?	?	?	?	4%
O=C(Cn1c(=O)n(Cc2ccc3c(c2)OCO3)c(=O)c2ccc(C(=O)NC3CCCCC3)cc21)Nc1ccccc1F	-6%	?	?	.	.	-6%
COc1ccc2oc(=O)cc(CN3CCN(Cc4ccc(OC)c(OC)c4OC)CC3)c2c1	-18%	?	?	3%	-54*	-39%
Clc1cccc(N/N=C/c2ccncc2)c1	-20%	-24%	?	-1%	-53*	-23%
CCCn1cnc2c(SCc3ccc(Cl)cc3)nc(N)nc21	-10%	?	?	-5%	-63*	-8%
CCCn1c(-c2cccs2)nc2nc3ccccc3nc21	-11%	18µM*	16µM*	i	12	4%
